# From PubChem BioAssay AID602440 (Sanford-Burnham Center for Chemical Genomics, 2012)
# In all, about 360,000 compounds went through this assay and about 2,300 (0.64%) were called active. The list comes from a sample in which actives are over-represented; it also holds similar structures and randomly drawn compounds. Values without a mark were called inactive. Rule as the data show it: active = inhibition mostly above about 40% (no sharp cut-off); inactive = mostly below about 27%.
# Biological target: Sentrin-specific protease 8 (Homo sapiens) (UniProt Q96LD8)
# Assay: human SENP8 protease inhibitors, primary screen, biochemical, fluorescence, Nedd8 protein substrate, uHTS (AID 602440)
# Settings: recombinant SENP8, Nedd8 substrate fluorescence; at 20 µM; stronger effect = higher value
# Chain of Sentrin-specific protease 8 (Homo sapiens) (Q96LD8 whole entry, looked up): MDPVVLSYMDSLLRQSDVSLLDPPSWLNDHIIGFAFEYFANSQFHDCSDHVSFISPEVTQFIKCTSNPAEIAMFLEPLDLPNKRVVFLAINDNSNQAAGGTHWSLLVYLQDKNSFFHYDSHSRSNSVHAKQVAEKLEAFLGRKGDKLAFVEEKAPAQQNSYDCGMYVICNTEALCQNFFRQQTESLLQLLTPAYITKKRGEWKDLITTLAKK
row,Compound,inhibition
1,CC1CCN(c2ccc(C(=O)NCc3ccc4c(c3)OCO4)cc2[N+](=O)[O-])CC1,20.8%
2,COc1ccc(N(CC(=O)NCCSCc2cccc(Cl)c2)S(C)(=O)=O)cc1,16.9%
3,CN1CCc2ccccc2C1Cc1ccccc1NC(=O)c1sc2ccccc2c1Cl (configuration not stated),53.8% (active)
4,O=[N+]([O-])c1ccc(N2CCSCC2)cc1O,57% (active)
5,COC(=O)CCCC1=CC2=CC(=O)C(C)(OC(=O)c3cccs3)C(=O)C2=CN1CC(C)C (configuration not stated),40.8% (active)
6,CC(C)C[C@@H](CO)N1CCN(Cc2ccc(O)cc2)CCC1=O,-5%
7,COC(=O)c1ccc(C2C3=C(Nc4nnnn42)c2ccccc2OC3)cc1 (configuration not stated),-273%
8,Cc1ccccc1CN1CCN(C(=O)c2cccc(F)c2)CC1,17.2%
9,CCN(CC)S(=O)(=O)c1ccc(N2CCOCC2)c(NC(=O)C2CSC3(C)CCC(=O)N23)c1 (configuration not stated),-11.2%
10,Cc1ccc(N2C(=O)CN=C2Nc2nc(C)cc(C)n2)cc1,31.7%
11,COc1ccc(Cc2nnc(SCC(=O)c3cccc([N+](=O)[O-])c3)n2C)cc1,10.4%
12,CCOC(=O)C1CCCN(C(=O)c2ccc(N(C)C)cc2)CC1 (configuration not stated),18.8%
13,Cc1ccc2c(Cl)c(C(=O)Nc3nn[nH]n3)sc2c1,-0.2%
14,Cc1ccc(CNS(=O)(=O)CCNC(=O)c2ccccc2)cc1,5.7%
15,CCOC(=O)CNC(=O)/C=C/c1c(Cl)cccc1Cl,16.6%
16,COc1cc(C(C(=O)NC2CCCC2)N(C(=O)c2ccco2)c2ccccc2C(C)=O)cc(OC)c1OC (configuration not stated),10.1%
17,Cc1ccc2c(=O)cc(C(=O)NCCc3ccc(S(N)(=O)=O)cc3)oc2c1C,12.8%
18,CCOC(=O)C/C(C)=N\Nc1ccc([N+](=O)[O-])cc1[N+](=O)[O-],23.3%
19,O=C(NC(=S)N1CCc2ccccc21)c1ccco1,11.3%
20,O=C(CCNC(=O)c1ccc(Br)cc1)NCC(c1ccco1)N1CCCCC1 (configuration not stated),10.5%
21,CC(C)(C)NC(=O)C(CCc1ccccc1)n1c(=O)c(-c2ccccc2)nc2ccccc21 (configuration not stated),-332%
22,COc1cc(C(=S)N2CCOCC2)cc(OC)c1OC(=O)c1cc([N+](=O)[O-])cc([N+](=O)[O-])c1,40.9% (active)
23,O=C(NC1=CC(=O)c2ccccc2C1=O)c1ccccc1,44.7% (active)

row,Compound,inhibition
1,CC(C)c1ccc(S(=O)(=O)N2CCN(C(=O)c3ccc(N4CCCC4)c([N+](=O)[O-])c3)CC2)cc1,11.9%
2,CC(=O)N1CCN(S(=O)(=O)c2cccc(C(=O)NC3CCC(C)CC3)c2)CC1 (configuration not stated),43.9% (active)
3,CC(=O)N/C(=C\c1ccc(F)cc1)C(=O)NC(Cc1ccccc1)C(=O)O (configuration not stated),2.6%
4,O=C(OCC(=O)N1CCN(c2ccccc2)CC1)c1ccc([N+](=O)[O-])s1,42.9% (active)
5,O=S1(=O)CCN2C(=N1)SC1=C2CCN(Cc2ccccc2)C1,21.1%
6,COC(=O)c1ccc(S(=O)(=O)N(CCO)Cc2ccccc2)n1C,21.1%
7,Cc1cc(C)cc(N(CC(=O)NC2CCCC2)C(=O)CCC(=O)Nc2nccs2)c1,10.9%
8,Cc1ccc(NC(=S)N(CCN(C)C)Cc2cccs2)cc1C,19.3%
9,O=C(NCCC1CCCCN1S(=O)(=O)c1ccccc1)C(=O)NCC1CCCO1 (configuration not stated),7.7%
10,CCOC(=O)N1CCC(Nc2c(NCCCN3CCN(c4ccc(OC)cc4)CC3)c(=O)c2=O)CC1,63.9% (active)
11,Cc1ccc(NS(=O)(=O)c2ccc(N/N=C/c3ccccc3OCC(=O)O)c([N+](=O)[O-])c2)c(C)c1,49.7% (active)
12,Cc1nc2ccccc2n1C(=O)N1CCOCC1,11.5%
13,Cc1ccc(N=Nc2c(C)[nH]n(-c3ccccc3)c2=O)cc1,35.1% (active)
14,CCCc1nc(SCC(=O)Nc2ccccc2OC)c2c(=O)n(C)c(=O)n(C)c2n1,10.5%
15,CN(Cc1ccccc1)C(=O)CCNC(=O)Cn1cnc2ccccc2c1=O,16.4%
16,COc1ccc(/C=C2/C(=O)N(c3ccccc3)N=C2C)c(OC)c1,53.8% (active)
17,Cn1c2c(c(=O)n(C)c1=O)C(c1cccc([N+](=O)[O-])c1)Nc1ccccc1O2 (configuration not stated),22.9%
18,O=C1c2ccccc2C(=O)C1C(=O)C1CC1,37.6% (active)
19,NCCCCC(C(=O)O)N(C(=O)OCc1ccccc1)C(=O)OCc1ccccc1 (configuration not stated),15.2%
20,CC(=O)c1cnc(SCCN2C(=O)c3ccccc3C2=O)nc1C,9.5%
21,CCOc1cc(NC(=O)Nc2ccccc2)c(OCC)cc1NC(=O)CC,-0.4%
22,COC(=O)c1cc(NC2c3ccccc3C(=O)N2c2ccc(Cl)cn2)cc(C(=O)OC)c1 (configuration not stated),-28%
23,Nc1ncnc2c1ncn2[C@@H]1O[C@H](C(=O)N2CCCN(Cc3ccccc3F)CC2)[C@@H](O)[C@H]1O,18.2%

row,Compound,inhibition
1,O=C(CN1CCN(c2cccc(Cl)c2)CC1)Nc1ccc(S(=O)(=O)N2CCOCC2)cc1,15%
2,CCOC(=O)c1ccc(N2C(=O)CC(N3CC(C)OC(C)C3)C2=O)cc1 (configuration not stated),14%
3,O=C(/C=C/c1ccc([N+](=O)[O-])o1)NNC(=O)c1ccc(F)cc1,19.8%
4,COc1cc2c(cc1OC)C(=O)NCC(C)(C)O2,15.5%
5,FC(F)(F)c1cc(C(F)(F)F)c2ccc(N3CCN(c4ccccc4)CC3)nc2n1,-2.9%
6,O=C(CCNS(=O)(=O)c1ccccc1)NCCSc1ccc(Br)cc1,9%
7,CCCN1C(=O)C(Cc2nc3ccccc3c(=O)n2-c2ccccc2)c2cc(C)ccc21 (configuration not stated),12.4%
8,CC(C)[C@H](NC(=O)OCc1ccccc1)C(=O)OCc1ccccc1,5.8%
9,O=C(Nc1ccccc1C(=O)N1CCOCC1)C1CCC(=O)N1C1CCCC1 (configuration not stated),7.7%
10,Cc1ccc(NC(=O)CN(C)C(=O)c2cccc(S(=O)(=O)N3CCCC3)c2)cc1,18.7%
11,O=C(O)CN1C(=O)CC(Cc2ccccc2)C1=O (configuration not stated),3.4%
12,CCCCNC(=O)C(C)N(CCN(C)C)C(=O)CCCN1C(=O)NC(c2ccc(Cl)cc2)C(C(=O)OCc2ccccc2)=C1C (configuration not stated),12.8%
13,CCOc1c(Br)cc(/C=C2\C(=O)N(CCC#N)N=C2C)cc1OC,50.8% (active)
14,Cc1n[nH]c(C)c1S(=O)(=O)N1CCCC(C(=O)Nc2ccc(Br)cc2)C1 (configuration not stated),13.4%
15,CCOC(=O)c1c(CC(C)C)csc1/N=C/C1=C(O)CCCC1=O,-55.6%
16,CCOC(=O)c1cc(NC(=O)SCC(=O)O)c(C)nc1C,-84.4%
17,COc1ccc(NC(=O)N2CCCC(c3nc(-c4ccc(F)cc4)no3)C2)cc1 (configuration not stated),9.6%
18,CCOc1ccc(C(CC(=O)O)NC(=O)C23CC4CC(CC(C4)C2)C3)cc1OC (configuration not stated),9%
19,COc1ccc(NC(=O)/C(N=Nc2cccc(S(=O)(=O)Nc3ccc(SC(F)F)cc3)c2)=C(\C)O)cc1,38.3% (active)
20,CC1Cc2[nH][nH]c(=O)c2C(C2CC2)O1 (configuration not stated),19.9%
21,CCc1ccccc1NC(=S)Nc1cc(OC)c(NC(=O)C(C)C)cc1OC,22.3%
